Measured values reported in PubChem BioAssay (Tox21).
Records with an inconclusive call do not appear. Activity calls are given as the source filed them. Unless noted, the call rests on the fitted dose curve; in most records, active means well fitted curve in the direction sought with a large enough effect in the repeat runs; inconclusive means weak or mixed curves; inactive means no such curve, though single readings can be large; an effect the other way counts as inactive or inconclusive.

What was measured:
[1] = qHTS assay to identify small molecule HDAC inhibitors (AID 1259364);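 further: wild-type HCT-116 cells with endogenous class I/II HDAC activity; top concentration of the series differs between compounds; nearly all actives have a fitted effect of over 45% in size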
Procedure, shortened: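 Quantitative high-throughput format: overnight-seeded HCT-116 cells got compounds for 2 hr at 37C; HDAC-Glo I/II reagent added, 30 min RT, luminescence measured.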

[2] = qHTS assay to identify small molecule HDAC inhibitors - cell viability counter screen (AID 1259365); further: series mostly up to about 92 µM; nearly all actives have a fitted effect of over 50% in size
Procedure, shortened: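 To flag cytotoxic hits, 1,500 wild-type HCT-116 cells per well, plated the day before, receive test compounds for 2hr at 37 C before CellTiter-Glo reagent and a luminescence read.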

[3] = qHTS assay to identify small molecule agonists of the sonic hedgehog signaling (Shh) pathway - cell viability counter screen (AID 1259366); further: nearly all actives have a fitted effect of over 50% in size
Procedure, shortened: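 Fluorescence from CellTiter-Fluor reports live cells in this counter screen. NIH/3T3-derived Gli1-Luc reporter cells receive test compounds for 24hr at 37C; reagent goes in at 23hr.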

[4] = qHTS assay to identify small molecule antagonists of the sonic hedgehog signaling (Shh) pathway - cell viability counter screen (AID 1259367); further: nearly all actives have a fitted effect of over 55% in size
Procedure, shortened: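 CellTiter-Fluor signal in conditioned medium-stimulated 3T3 Gli1-Luc cells, 23 hr compound exposure, 37C.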

[5] = qHTS assay to identify small molecule agonists of the sonic hedgehog signaling (Shh) pathway (AID 1259368; calls by dose curve;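 further: NIH/3T3-derived 3T3Gli1-Luc cells carrying a stable Gli1-driven firefly luciferase reporter; series mostly up to about 92 µM; nearly all actives have a fitted effect of over 15% in size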)
Procedure, shortened: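 Quantitative high-throughput format using a Gli1-driven firefly luciferase reporter line derived from NIH/3T3 cells. After a 24 hr compound treatment at 37 C and 5% CO2, luminescence reported Gli1 response element activity.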

[6] = biological target: Estrogen receptor beta (Homo sapiens) (UniProt Q92731); assay: qHTS assay to identify small molecule agonists of the estrogen receptor beta (ER-beta) signaling pathway (AID 1259377; active means well fitted activation curve with a large enough effect in the signal ratio in the repeat runs, not every such curve was filed as active; the % refers to the signal ratio)
Estrogen receptor beta (Homo sapiens), sequence (Q92731 whole entry, looked up): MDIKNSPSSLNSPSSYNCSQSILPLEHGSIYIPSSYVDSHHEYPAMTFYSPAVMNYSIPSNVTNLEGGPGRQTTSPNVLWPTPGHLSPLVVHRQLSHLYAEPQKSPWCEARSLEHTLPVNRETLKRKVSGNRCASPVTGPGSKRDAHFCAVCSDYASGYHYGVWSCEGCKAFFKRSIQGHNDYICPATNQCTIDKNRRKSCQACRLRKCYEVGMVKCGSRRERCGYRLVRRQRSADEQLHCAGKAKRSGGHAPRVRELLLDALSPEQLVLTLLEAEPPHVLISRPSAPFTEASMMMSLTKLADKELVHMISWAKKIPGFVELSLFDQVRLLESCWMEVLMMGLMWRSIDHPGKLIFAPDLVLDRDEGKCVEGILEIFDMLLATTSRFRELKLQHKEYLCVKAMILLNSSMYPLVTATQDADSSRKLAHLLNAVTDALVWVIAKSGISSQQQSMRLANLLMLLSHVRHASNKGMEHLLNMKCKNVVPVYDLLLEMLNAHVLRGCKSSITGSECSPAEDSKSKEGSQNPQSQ
Procedure, shortened: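 Screening used GripTite ER-beta-UAS-bla cells held in 2% charcoal-stripped FBS medium. After overnight (16 hr) compound incubation at 37C, beta-lactamase activity was detected with a FRET substrate by fluorescence.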

[7] = biological target: Estrogen receptor beta (Homo sapiens) (UniProt Q92731); assay: qHTS assay to identify small molecule antagonists of the estrogen receptor beta (ER-beta) signaling pathway (AID 1259378; active means well fitted inhibition curve with a large enough effect in the signal ratio in the repeat runs, not every such curve was filed as active; the % refers to the signal ratio)
Procedure, shortened: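 Antagonist mode: compounds added to beta-lactamase reporter HEK293T ER-beta-UAS cells stimulated with E2 (1nM final), 16 hr at 37C. LiveBLAzer B/G FRET substrate, 2 hours room temperature, fluorescence read-out.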

[8] = qHTS assay to identify small molecule agonists of the androgen receptor (AR) signaling pathway in the presence of an antagonist - cell viability counter screen (AID 1259379);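 further: MDA-kb2 human breast cancer cells carrying an MMTV luciferase reporter; series mostly up to about 92 µM; nearly all actives have a fitted effect of over 25% in size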
Procedure, shortened: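 Nilutamide-containing (3.0uM final) MDA-kb2 cultures, 3,000 cells/well, were treated with compounds across 15 concentrations. After 16 hr at 37C with no CO2, cell viability was determined by CellTiter-Fluor fluorescence in the luciferase assay wells.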

[9] = qHTS assay to identify small molecule agonists of the estrogen receptor beta (ER-beta) signaling pathway - cell viability counter screen (AID 1259380); further: nearly all actives have a fitted effect of over 30% in size
Procedure, shortened: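 Steps: plate ER-beta-UAS-bla HEK293T cells, rest 6 hr; add compounds in DMSO; incubate 16 hr at 37C, 5% CO2; add FRET substrate 2 hr; add CellTiter-Glo, wait 30 min at room temperature; read luminescence.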

[10] = qHTS assay to identify small molecule antagonists of the estrogen receptor beta (ER-beta) signaling pathway - cell viability counter screen (AID 1259382);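 further: HEK293T cells carrying ER-beta-UAS-bla reporter stimulated with estradiol; series mostly up to about 92 µM; nearly all actives have a fitted effect of over 55% in size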
Procedure, shortened: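 Viability is scored by CellTiter-Glo luminescence (30 min, room temperature) in ER-beta-UAS-bla HEK293T wells already read for reporter fluorescence. Compound exposure lasts 16 hr at 37C alongside 1nM 17-beta-estradiol in charcoal-stripped serum medium.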

[11] = biological target: Estrogen receptor (Homo sapiens) (UniProt P03372); assay: qHTS assay to identify small molecule agonists of the estrogen receptor alpha (ER-alpha) signaling pathway in the presence of an antagonist (AID 1259383; calls by dose curve; further: top concentration of the series differs between compounds; nearly all actives have a fitted effect of over 15% in size)
Estrogen receptor (Homo sapiens), sequence (P03372 whole entry, looked up): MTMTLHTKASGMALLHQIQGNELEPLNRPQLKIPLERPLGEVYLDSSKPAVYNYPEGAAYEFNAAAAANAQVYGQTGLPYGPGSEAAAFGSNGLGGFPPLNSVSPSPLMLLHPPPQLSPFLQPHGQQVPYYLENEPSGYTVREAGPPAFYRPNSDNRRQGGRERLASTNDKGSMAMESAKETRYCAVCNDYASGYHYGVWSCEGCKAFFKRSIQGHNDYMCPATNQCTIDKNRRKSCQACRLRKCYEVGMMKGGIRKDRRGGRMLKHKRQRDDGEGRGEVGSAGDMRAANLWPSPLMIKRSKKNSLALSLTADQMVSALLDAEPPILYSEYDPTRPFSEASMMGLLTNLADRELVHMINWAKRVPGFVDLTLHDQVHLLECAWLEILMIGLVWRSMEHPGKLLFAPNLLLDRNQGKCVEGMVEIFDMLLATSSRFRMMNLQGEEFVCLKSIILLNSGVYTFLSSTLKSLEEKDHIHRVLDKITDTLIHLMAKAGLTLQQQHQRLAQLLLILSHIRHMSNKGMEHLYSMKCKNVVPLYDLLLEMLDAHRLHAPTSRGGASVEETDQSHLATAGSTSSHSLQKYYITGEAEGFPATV
Procedure, shortened: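 Readout was ERE-driven luciferase luminescence in VM7Luc4E2 cells, which express full-length ER-alpha endogenously. Compounds were tested at 15 concentrations for 22hr alongside 10.0nM ICI-182,780 (final concentration).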

[12] = qHTS assay to identify small molecule agonists of the estrogen receptor alpha (ER-alpha) signaling pathway in the presence of an antagonist - cell viability counter screen (AID 1259386);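 further: series mostly up to about 92 µM; cells exposed to compounds for 22 h at 37 °C before the viability read; nearly all actives have a fitted effect of over 30% in size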
Procedure, shortened: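 In this counter screen, compound effects on VM7Luc4E2 viability were tested in the presence of the antagonist ICI-182,780 at 10.0nM final. Compounds were dosed at 15 concentrations, exposure lasted 22hr, and the CellTiter-Fluor signal was read.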

[13] = biological target: Progesterone receptor (Homo sapiens) (UniProt P06401); assay: qHTS assay to identify small molecule agonists of the progesterone receptor (PR) signaling pathway (AID 1346784; calls by dose curve; further: nearly all actives have a fitted effect of over 30% in size)
Progesterone receptor (Homo sapiens), sequence (P06401 whole entry, looked up): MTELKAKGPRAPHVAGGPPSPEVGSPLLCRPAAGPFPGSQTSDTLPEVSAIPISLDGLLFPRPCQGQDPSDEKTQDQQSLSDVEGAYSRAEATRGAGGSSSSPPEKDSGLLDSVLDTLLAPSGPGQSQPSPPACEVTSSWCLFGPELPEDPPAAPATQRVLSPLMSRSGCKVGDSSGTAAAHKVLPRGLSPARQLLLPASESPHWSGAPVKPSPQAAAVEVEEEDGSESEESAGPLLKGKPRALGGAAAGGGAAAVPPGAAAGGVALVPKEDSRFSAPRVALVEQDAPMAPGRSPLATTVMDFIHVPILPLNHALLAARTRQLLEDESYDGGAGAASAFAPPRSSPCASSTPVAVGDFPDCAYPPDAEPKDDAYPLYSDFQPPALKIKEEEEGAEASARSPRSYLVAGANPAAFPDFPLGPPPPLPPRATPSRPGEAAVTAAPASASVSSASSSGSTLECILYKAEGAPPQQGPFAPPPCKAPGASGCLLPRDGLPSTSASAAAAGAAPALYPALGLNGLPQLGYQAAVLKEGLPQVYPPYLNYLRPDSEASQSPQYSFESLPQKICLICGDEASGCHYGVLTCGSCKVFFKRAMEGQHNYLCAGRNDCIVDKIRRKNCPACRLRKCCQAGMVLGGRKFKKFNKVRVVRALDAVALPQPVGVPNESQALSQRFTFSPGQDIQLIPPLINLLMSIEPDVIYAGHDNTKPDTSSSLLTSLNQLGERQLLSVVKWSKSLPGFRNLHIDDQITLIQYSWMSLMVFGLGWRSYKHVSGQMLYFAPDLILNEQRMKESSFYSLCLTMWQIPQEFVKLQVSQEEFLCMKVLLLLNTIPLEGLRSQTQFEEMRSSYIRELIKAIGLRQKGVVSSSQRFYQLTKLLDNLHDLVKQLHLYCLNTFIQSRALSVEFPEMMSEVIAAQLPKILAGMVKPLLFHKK
Procedure, shortened: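 Seed PR-UAS-bla HEK 293T cells (2% charcoal-stripped FBS), incubate 6 hr at 37C; add compounds in DMSO, 16 hr at 37C; add LiveBLAzer B/G substrate, 2 hr RT; read fluorescence intensity.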

[14] = biological target: Progesterone receptor (Homo sapiens) (UniProt P06401); assay: qHTS assay to identify small molecule antagonists of the progesterone receptor (PR) signaling pathway (AID 1346795; active means well fitted inhibition curve with a large enough effect in the signal ratio in the repeat runs, not every such curve was filed as active; the % refers to the signal ratio)
Procedure, shortened: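 Screening used a GripTite HEK293T line with PR-responsive UAS-beta-lactamase. Cells were challenged with compound in the presence of 1 nM R5020 final for 16 hr at 37C; B/G FRET substrate, 2 hr room temperature, fluorescence.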

[15] = qHTS assay to identify small molecule antagonists of the progesterone receptor (PR) signaling pathway - cell viability counter screen (AID 1346798); further: series mostly up to about 92 µM; nearly all actives have a fitted effect of over 50% in size
Procedure, shortened: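 Measures cytotoxicity in parallel with the PR antagonist reporter read: HEK293T PR-UAS-bla cells get compound and R5020 for 16 hr, and remaining viable cells are quantified by CellTiter-Glo luminescence.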

[16] = qHTS assay to identify small molecule agonists of the progesterone receptor (PR) signaling pathway - cell viability counter screen (AID 1346799; calls by dose curve; further: nearly all actives have a fitted effect of over 45% in size)
Procedure, shortened: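 Using the same plates as the PR reporter screen, HEK293T PR-UAS-bla cells received compounds for 16 hr at 37C and were then lysed with CellTiter-Glo; luminescence was read 30 min later at room temperature.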

[17] = qHTS assay to identify small molecule antagonists of the TGF-beta/Smad signaling pathway - cell viability counter screen (AID 1346824); further: nearly all actives have a fitted effect of over 50% in size
Procedure, shortened: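 Cytotoxicity counter-screen run in the same wells as the beta-lactamase Smad reporter read: CellTiter-Glo luminescence after 30 min at room temperature. HEK 293T SBE-bla cells had 5 hr compound exposure at 37 C with TGF-beta1 (0.25 ng/mL stock).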

[18] = qHTS assay to identify small molecule antagonists of the sonic hedgehog signaling (Shh) pathway (AID 1259369; calls by dose curve; further: nearly all actives have a fitted effect of over 45% in size)
Procedure, shortened: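 Stable Gli1-Luc reporter NIH/3T3 clone; quantitative HTS in stimulated mode with conditioned medium. Luminescence measured after 24hr compound treatment at 37 C.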

[19] = qHTS assay to identify small molecule agonists or antagonists of the thyroid stimulating hormone receptor (TSHR) signaling pathway - wild type cell line counter screen (AID 1259384; calls by dose curve)
Procedure, shortened: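 Counter screen in untransfected Hek293: compounds (15-point titration, triplicate) plus phosphodiesterase inhibitor Ro20-1724 added after 18 h plating; 30 min RT. Intracellular cAMP via competitive d2/cryptate immunoassay, 1 h incubation.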

[20] = biological target: Thyrotropin receptor (Homo sapiens) (UniProt P16473); assay: qHTS assay to identify small molecule antagonists of the thyroid stimulating hormone receptor (TSHR) signaling pathway (AID 1259385; calls by dose curve; further: nearly all actives have a fitted effect of over 20% in size)
Thyrotropin receptor (Homo sapiens), sequence (P16473 whole entry, looked up): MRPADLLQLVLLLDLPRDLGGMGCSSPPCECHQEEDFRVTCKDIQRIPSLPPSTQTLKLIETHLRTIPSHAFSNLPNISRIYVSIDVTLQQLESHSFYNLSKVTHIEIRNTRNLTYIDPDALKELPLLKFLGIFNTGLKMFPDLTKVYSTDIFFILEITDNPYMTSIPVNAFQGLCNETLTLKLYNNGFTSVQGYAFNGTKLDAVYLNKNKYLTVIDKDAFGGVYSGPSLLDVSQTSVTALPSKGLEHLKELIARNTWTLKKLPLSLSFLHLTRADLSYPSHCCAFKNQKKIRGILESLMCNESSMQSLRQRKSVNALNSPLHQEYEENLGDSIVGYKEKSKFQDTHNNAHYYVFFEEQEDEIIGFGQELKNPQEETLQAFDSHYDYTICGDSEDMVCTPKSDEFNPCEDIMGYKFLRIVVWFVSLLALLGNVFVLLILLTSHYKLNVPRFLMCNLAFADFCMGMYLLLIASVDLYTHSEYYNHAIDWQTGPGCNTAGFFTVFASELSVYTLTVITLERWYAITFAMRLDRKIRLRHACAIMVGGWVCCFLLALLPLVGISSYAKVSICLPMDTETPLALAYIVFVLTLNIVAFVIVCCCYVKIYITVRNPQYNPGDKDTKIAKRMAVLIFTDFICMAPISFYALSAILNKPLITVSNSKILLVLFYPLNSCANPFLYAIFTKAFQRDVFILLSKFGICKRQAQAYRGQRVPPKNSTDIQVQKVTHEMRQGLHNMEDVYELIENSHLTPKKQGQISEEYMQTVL
Procedure, shortened: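 Antagonist mode: compound-treated TSHR-expressing HEK293 cells were stimulated with 1.5 ng/mL TSH (final) in presence of Ro20-1724 for 30 min at RT. HTRF cAMP detection after 1 h; each compound tested at 15 concentrations, triplicate.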

Measured: Potency

Cc1ccccc1OCC1CO1 (configuration not stated)
not listed: [18] | [19] | [20]
inactive: all other assays above

CNCc1ccccc1
not listed: [6] | [7] | [10] | [11] | [15] | [19] | [20]
inactive: all other assays above

O=[Si]=O
not listed: [18] | [19] | [20]
inactive: all other assays above

c1ccccc1
not listed: [6] | [7] | [10] | [11] | [13]
inactive: all other assays above

C[Si]1(C)N[Si](C)(C)N[Si](C)(C)N1
not listed: [6] | [7] | [10] | [15] | [16] | [19] | [20]
inactive: all other assays above

NC(=O)NNC(N)=O
not listed: [13] | [18]
inactive: all other assays above

O=C(O)c1ccccc1C(=O)OCc1ccccc1
not listed: [6] | [7] | [11] | [17]
inactive: all other assays above

CCCCC(CC)C(=O)OC(C)C (configuration not stated)
not listed: [6] | [7] | [8] | [11] | [17] | [19] | [20]
inactive: all other assays above
